From PubChem
T cruzi growth-1 = blocks T. cruzi growth in NIH3T3 culture; T. cruzi beta-gal in NIH3T3, GalScreen luminescence, 90 h; inhibition, % at 8.34 µM; 77,000 tested, 5.9% active;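 active means mean inhibition above about 93%, with at least 55% of replicates each passing it, limit read from the data, passing the limit was not always enough; inconclusive means only one of those two conditions holds; inactive means neither condition holds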
Pf Dd2 inh = blocks growth of Plasmodium falciparum Dd2 parasites | P. falciparum Dd2 growth, SYBR Green, 72 h; hits give low values | activity change, % at 10 µM | 94,000 tested, 2.3% active; in the data active means activity change below about -80%; inconclusive means no clear call, values can overlap the other calls
C diff HTS = blocks growth of Clostridium difficile; Clostridium difficile clinical isolate growth, OD600, 24 h; hits give low values; growth activity, negative = inhibition, % at 16 µg/mL (by protocol); 86,000 tested, 0.25% active; AID 1259249;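 active means mean growth activity at or below -80% and every replicate also at or below -80%; inconclusive means mean at or below -80% but some replicate above -80%; inactive means mean growth activity above -80%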;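 further: 0% = DMSO wells and -100% = levofloxacin 16 µg/mL wells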
T cruzi growth-2 = inhibitors of T. cruzi proliferation; T. cruzi beta-gal in NIH3T3, GalScreen luminescence, 90 h; 5,600 tested, 72% active; shares compounds with T cruzi growth-1; inhibition, % at 8.35 µM;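 active means mean replicate inhibition above about 95% and at least 55% of replicates individually reaching it, limit read from the data; inconclusive means only one of the two criteria is met; inactive means neither criterion is met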
T cruzi growth-3 = Trypanosoma cruzi proliferation inhibition | shares compounds with T cruzi growth-1 | T. cruzi beta-gal in NIH3T3, GalScreen luminescence, 90 h | inhibition, % at 2.09 µM | 5,600 tested, 21% active | AID 651740;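 active means mean inhibition above about 95%, with at least 55% of replicates also reaching it, limit read from the data; inconclusive means meets just one of the two conditions; inactive means meets neither condition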;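 further: plate controls were neutral control median for no effect and positive control median for full effect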
3T3 cytotox = cytotoxicity in mouse NIH/3T3 fibroblasts; cytotoxicity (signal decrease), % at 8.35 µM; AID 651742; NIH/3T3 viability, CellTiter-Glo ATP luminescence, 90 h; shares compounds with T cruzi growth-1; 5,600 tested, 14% active;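 active means mean signal decrease across replicates above about 35% based on untreated-well scatter, with enough replicates individually passing, limit read from the data; inconclusive means no rule stated though some were filed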;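 further: 0% = median of neutral control wells and 100% = median of positive control wells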
3T3 cytotox 2 = kills mouse NIH/3T3 fibroblasts | shares compounds with T cruzi growth-1 | NIH/3T3 viability, CellTiter-Glo ATP luminescence, 90 h | inhibition, % at 24.9 µM | 5,600 tested, 56% active | AID 651744;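 active means mean loss of cell viability signal at or above a set limit, and enough replicates individually reaching it; inconclusive means meets only the mean limit or only the replicate share; inactive means meets neither condition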;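 further: 0% = median of neutral control wells and 100% = median of positive control wells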
* = called active by the depositor; ? = inconclusive; · = no result shown. Only some compounds are listed: those with a hit (about 6.7% of all), similar ones and a draw of the others.

SMILES | T cruzi growth-1 | Pf Dd2 inh | C diff HTS | T cruzi growth-2 | T cruzi growth-3 | 3T3 cytotox | 3T3 cytotox 2
C[C@H](CO)N1C[C@H](C)[C@H](CN(C)Cc2ccccc2)Oc2cc(/C=C/c3ccccc3)ccc2S1(=O)=O | 102.6* | -32.0 | 7.4 | 100.4* | 100.0* | -3.9 | 104.1*
C[C@@H]1CCCCO[C@@H](CN(C)C(=O)Nc2cccc3ccccc23)[C@@H](C)CN([C@H](C)CO)C(=O)c2cc(NC(=O)Nc3cccc4ccccc34)ccc2O1 | -20.5 | -50.8 | · | · | · | · | ·
O=C(C[C@@H]1CC[C@@H](NS(=O)(=O)c2ccc(F)cc2)[C@@H](CO)O1)N1CCc2ccccc2C1 | 11.1 | -2.5 | -1.3 | · | · | · | ·
C[C@H]1CN([C@@H](C)CO)C(=O)c2cc(NC(=O)Nc3ccc(C(F)(F)F)cc3)ccc2O[C@@H]1CN(C)C(=O)Nc1ccc(C(F)(F)F)cc1 | 62.4 | -60.8 | 4.6 | · | · | · | ·
COCC(=O)N1CC[C@@H]2[C@H]1c1cc(-c3ccc(C#N)cc3)ccc1N[C@@H]2CO | 113.7* | -63.2 | -2.3 | 99.5* | 41.3 | 5.1 | 11.1
C[C@@H]1CCCCO[C@@H](CN(C)C(=O)Nc2ccccc2)[C@@H](C)CN([C@@H](C)CO)C(=O)c2cc(NC(=O)Nc3cccc4ccccc34)ccc2O1 | · | ? | -2.3 | · | · | · | ·
C[C@H]1CN([C@@H](C)CO)S(=O)(=O)c2ccc(C#CCN(C)C)cc2O[C@@H]1CN(C)S(C)(=O)=O | 18.5 | · | 10.8 | · | · | · | ·
CCCNC(=O)N1CC2(CCN(S(=O)(=O)c3ccccc3)CC2)c2c(n(C)c3cc(OC)ccc23)[C@H]1CO | · | -19.8 | 10.0 | · | · | · | ·
CNC[C@@H]1Oc2ccc(NC(=O)C3CC3)cc2C(=O)N([C@H](C)CO)C[C@H]1C | -66.8 | 51.2 | -5.1 | · | · | · | ·
C[C@@H]1CN([C@@H](C)CO)C(=O)c2cc(NC(=O)Nc3ccc(F)cc3)ccc2O[C@@H](C)CCCCO[C@H]1CN(C)CC1CC1 | 80.9 | -21.9 | 9.7 | · | · | · | ·
C[C@H]1CN([C@@H](C)CO)S(=O)(=O)c2ccc(/C=C/c3ccccc3)cc2O[C@@H]1CN(C)C(=O)Nc1ccc(F)cc1 | 127.0* | -43.5 | 9.4 | 101.0* | 93.1 | 1.2 | 59.6*
C[C@H](CO)N1C[C@H](C)[C@H](CN(C)S(=O)(=O)c2ccccc2)OCc2ccccc2-c2c(n(C)c3ccccc23)C1=O | · | -35.5 | -8.6 | · | · | · | ·
CO[C@H]1CN(C)C(=O)c2ccc(NC(=O)C3CCC3)cc2OC[C@H](C)N(Cc2ccncc2)C[C@@H]1C | 58.6 | · | · | · | · | · | ·
C[C@@H]1CCCCO[C@@H](CN(C)Cc2ccc(C(=O)O)cc2)[C@H](C)CN([C@H](C)CO)C(=O)c2cc(NC(=O)C3CCCCC3)ccc2O1 | -5.3 | 39.8 | -4.9 | · | · | · | ·
C[C@@H]1CCCCO[C@H](CN(C)C(=O)Nc2cccc3ccccc23)[C@H](C)CN([C@@H](C)CO)C(=O)c2cc(NS(=O)(=O)c3ccc(Cl)cc3)ccc2O1 | 99.0* | -56.5 | 1.1 | 104.4* | 101.6* | -11.7 | -3.1
O=C(C[C@H]1C[C@H]2c3cc(NS(=O)(=O)c4ccc(F)cc4)ccc3O[C@H]2[C@H](CO)O1)N1CCc2ccccc2C1 | 109.5* | -37.2 | 6.1 | 84.7 | 26.1 | -6.5 | 6.9
CCCNC(=O)N1C[C@@H]2[C@H](c3ccccc31)[C@H](CO)N2C(=O)NCCC | 15.5 | 1.5 | -1.6 | · | · | · | ·
C[C@@H]1CN([C@H](C)CO)C(=O)Cc2cc(NC(=O)NC3CCCCC3)ccc2O[C@@H]1CN(C)Cc1ccc(C(F)(F)F)cc1 | 37.5 | -8.7 | -2.9 | · | · | · | ·
C[C@@H]1CCCCO[C@H](CN(C)S(=O)(=O)c2ccc(F)cc2)[C@@H](C)CN([C@H](C)CO)C(=O)c2cc(NC(=O)c3ccccc3)ccc2O1 | · | -32.3 | -3.3 | · | · | · | ·
CCCNC(=O)C[C@H]1CC[C@H]2[C@H](COc3ccc(NC(=O)c4cc(F)cc(F)c4)cc3C(=O)N2C)O1 | -6.2 | 8.6 | 1.4 | · | · | · | ·
COc1ccc2c3c(n(C)c2c1)[C@@H](CO)N(C(=O)CN(C)C)CC31CCN(C(=O)CN(C)C)CC1 | · | 13.8 | 1.8 | · | · | · | ·
COc1cccc(S(=O)(=O)N(C)C[C@H]2Oc3ncc(C#CC(C)C)cc3C(=O)N([C@@H](C)CO)C[C@@H]2C)c1 | 114.1* | -64.0 | -15.1 | 83.2 | 52.8 | -13.4 | 3.1
Cc1ccc(S(=O)(=O)Nc2ccc3c(c2)C(=O)N([C@@H](C)CO)C[C@@H](C)[C@H](CN(C)C(=O)Nc2ccccc2)O3)cc1 | 7.3 | 2.7 | -1.1 | · | · | · | ·
O=C(C[C@@H]1CC[C@H]2[C@@H](COC[C@@H](O)CN2C(=O)c2ccncc2)O1)NCc1ccc(-c2ccccc2)cc1 | 116.7* | -23.2 | 4.6 | 11.9 | 14.8 | 0.9 | 18.7
COc1ccccc1C#Cc1ccc([C@H]2[C@H](CO)N3CCCCN(C(=O)C4CCCC4)C[C@@H]23)cc1 | 106.7* | -37.6 | 27.4 | 106.1* | 106.5* | 42.8* | 105.4*
SMILES | T cruzi growth-1 | Pf Dd2 inh | C diff HTS | T cruzi growth-2 | T cruzi growth-3 | 3T3 cytotox | 3T3 cytotox 2
C[C@H]1CN([C@@H](C)CO)C(=O)c2cc(NS(=O)(=O)c3cn(C)cn3)ccc2O[C@H]1CN(C)C(=O)Nc1ccc(C(F)(F)F)cc1 | -26.1 | 15.9 | -4.3 | · | · | · | ·
COc1ccc2c3c(n(C)c2c1)[C@@H](CO)N(C(=O)Nc1ccc(F)cc1)CC31CN(S(=O)(=O)c2cccc(C)c2)C1 | · | -27.5 | -16.3 | · | · | · | ·
COc1ccc(NC(=O)Nc2ccc3c(c2)C(=O)N([C@@H](C)CO)C[C@@H](C)[C@@H](CN(C)Cc2ccc(C(F)(F)F)cc2)OCCCC[C@H](C)O3)cc1 | 74.8 | -76.2 | 8.0 | · | · | · | ·
COc1ccc(NC(=O)Nc2ccc3c(c2)C(=O)N([C@H](C)CO)C[C@@H](C)[C@H](CN(C)S(=O)(=O)c2ccc(C)cc2)OCCCC[C@H](C)O3)cc1 | 72.5 | -66.6 | · | · | · | · | ·
C[C@H](CO)N1C[C@H](C)[C@H](CN(C)C(=O)Nc2cc(F)ccc2F)Oc2cc(C#CC3CCCC3)ccc2S1(=O)=O | · | -38.5 | 8.3 | · | · | · | ·
COc1ccc(C#Cc2ccc([C@H]3[C@@H](CO)N4CCCCN(C(=O)c5ccncc5)C[C@H]34)cc2)cc1 | 101.3* | -51.3 | -13.6 | 101.9* | 62.6 | 26.0 | 106.4*
Cc1ccccc1-c1ccc([C@H]2[C@@H](CO)N3CCCCN(C(=O)c4cccnc4)C[C@@H]23)cc1 | 102.5* | 47.9 | -13.4 | 99.5* | 102.4* | 37.7* | 48.7*
CCCC(=O)Nc1ccc2c(c1)C(=O)N(C)C[C@H](OC)[C@@H](C)CN(C(=O)CC)[C@@H](C)CO2 | 5.6 | · | · | · | · | · | ·
Cn1cnc(S(=O)(=O)N2CCCCN3[C@H](C2)[C@H](c2ccc(-c4ccccc4)cc2)[C@@H]3CO)c1 | 103.5* | 6.5 | -3.2 | 6.0 | 10.9 | -12.4 | -16.0
CO[C@H]1CN(C)C(=O)c2cc(NS(=O)(=O)c3cccc(F)c3)ccc2OC[C@H](C)N(Cc2cc(F)ccc2F)C[C@@H]1C | 111.8* | -41.3 | -0.4 | 104.7* | 92.5 | -34.1 | -26.5
